Source: PubChem BioAssay
Pf growth 48h: Primary qHTS for delayed death inhibitors of the malarial parasite plastid, 48 hour incubation. 310,000 tested, 5.9% active. P. falciparum luciferase growth in erythrocytes, 48 h. Potency, µM (titrated, usually from 28.7 µM), without a hit: top-dose activity change, negative = inhibition, usual class: inhibitors; also: potency is read from the fitted curve at half-maximal effect; % is scaled to controls: 0 for no effect and ±100 for the full control effect
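Read-out is firefly luciferase luminescence from an integrated reporter in P. falciparum, so falling signal marks reduced parasite growth. Infected erythrocytes were at 2% hematocrit and 0.1% parasitemia (final) in Albumax-supplemented RPMI 1640.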
Cycloheximide cs: Cycloheximide Counterscreen for Small Molecule Inhibitors of Shiga Toxin. AID 2314, 2010. cell reporter, cycloheximide protein synthesis inhibition counterscreen. max response, %. 300,000 tested, 12% active; in the data active = max response mostly above about 13%, no sharp cut-off; inactive = mostly below about 14%; also: read at 38.3 µM for the half of the compounds with a filed dose; 0% is about no effect
Pf growth 96h: Primary qHTS for delayed death inhibitors of the malarial parasite plastid, 96 hour incubation. P. falciparum luciferase reporter growth, 96 h. Potency, µM (highest dose often 28.7 µM), without a hit: at the highest dose activity change, negative = inhibition, actives largely listed as inhibitors. 320,000 tested, 6.9% active; also: potency is read from the fitted curve at half-maximal effect; % is scaled to controls: 0 for no effect and ±100 for the full control effect
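Compounds incubated with erythrocytes infected by luciferase-expressing P. falciparum (2% hematocrit, 0.05% parasitemia final) for 96 hours, 37 C in 5% CO2. Growth inhibition scored as decreased luciferase luminescence.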
Shiga toxin inh: A qHTS for Small Molecule Inhibitors of Shiga Toxin; Vero cells, Shiga toxin protein synthesis inhibition reporter; inhibition, % at 38.7 µM; 290,000 tested, 9.2% active; AID 2315, 2010; in the data active = inhibition mostly above about 28%, no sharp cut-off; inactive = mostly below about 43%; also: 0% is about no effect
Active calls of the source: *; ! = not active in a repeat. This is a sample that favours compounds with a hit; in the whole collection about 21% have one here. Unless noted, calls follow the shape of the dose curve; as a rule, active = well fitted inhibition curve with a large enough effect; inconclusive = small, poorly fitted or top-dose-only effect, or another doubt; inactive = no such curve, though single readings can be large or run the other way.

Screening CCN(CC)CCNCC(=O)Nc1ccc(Cl)cc1C(=O)c1ccccc1 returned Cycloheximide cs -3, Pf growth 96h inconclusive and Shiga toxin inh -3.
CC(CCc1ccccc1)NC(=O)CNC(=S)N(Cc1cccs1)C1CCCC1 (stereo unspecified) was read as Pf growth 48h inconclusive, Cycloheximide cs -3, Pf growth 96h -32% and Shiga toxin inh 24.
Screening CCCCn1c(N)c(N(CC(C)C)C(=O)C2CCN(C(=O)c3ccc(F)cc3)CC2)c(=O)[nH]c1=O returned Pf growth 48h -4%, Cycloheximide cs 5, Pf growth 96h inconclusive and Shiga toxin inh -2.
For COc1ccc(C2CC2/C(=N/O)c2ccccn2)cc1 (stereo unspecified) the results were Pf growth 48h 326%, Cycloheximide cs 21*, Pf growth 96h -49% and Shiga toxin inh 108*.
Cc1cc(C(=O)CN2CCCC2)c(C)n1-c1ccc(F)cc1 was read as Pf growth 48h inconclusive, Cycloheximide cs 3, Pf growth 96h inconclusive and Shiga toxin inh 6.
Screening O=Cc1ccc(OCC(=O)N2CCOCC2)cc1 returned Pf growth 48h 35%, Cycloheximide cs -1, Pf growth 96h 10% and Shiga toxin inh -7.
For COc1cccc(-c2c(C(=O)N/N=C/c3ccco3)nnn2-c2nonc2N)c1 the results were Pf growth 48h 20%, Cycloheximide cs -2, Pf growth 96h 4% and Shiga toxin inh -5.
CCCNc1c(NS(=O)(=O)c2ccc(OC)c(OC)c2)c(=O)oc2ccccc12 was read as Pf growth 48h -6%, Cycloheximide cs -8, Pf growth 96h inconclusive and Shiga toxin inh -4.
Screening O=C(Nc1cccc2ccccc12)c1ccc([N+](=O)[O-])cc1 returned Pf growth 48h 27%, Cycloheximide cs 14*, Pf growth 96h 7.4µM* and Shiga toxin inh 21.
O=C(Nc1ccc(N2CCN(C(=O)c3ccco3)CC2)cc1)c1ccc([N+](=O)[O-])cc1Cl was read as Pf growth 48h 12µM*, Cycloheximide cs 0, Pf growth 96h inconclusive and Shiga toxin inh 19.
Screening COC(=O)Cc1ccc(OC(=O)CCS(=O)(=O)c2ccc(C)cc2)cc1 returned Pf growth 48h -20% and Pf growth 96h 0%.
Screening CC1Cc2ccccc2N1C(=O)CN1CCC(C(N)=O)CC1 (stereo unspecified) returned Pf growth 48h 33%, Cycloheximide cs 1, Pf growth 96h -14% and Shiga toxin inh -3.
`CCOCCCNC1=C(Cl)C(=O)c2ccccc2C1=O` gave Pf growth 48h 3.7µM*, Cycloheximide cs 36*, Pf growth 96h inconclusive and Shiga toxin inh 72*.
O=C(Nc1ccc(Cl)cc1)N1CC2CC(C1)c1cccc(=O)n1C2 (stereo unspecified) was read as Pf growth 48h 8%, Cycloheximide cs 28*, Pf growth 96h 29% and Shiga toxin inh 33.
`CCn1cc(C2=NOC(C(=O)Nc3ccc4c(c3)OCO4)C2)c(C)n1` (stereo unspecified) gave Pf growth 48h inconclusive, Cycloheximide cs 9, Pf growth 96h 0.52µM* and Shiga toxin inh 12.
`COc1ccc(C2CC(O)(c3ccccc3)Oc3c(C)ccc(C)c32)cc1` (stereo unspecified) gave Pf growth 48h 9.3µM*, Cycloheximide cs -2, Pf growth 96h inconclusive and Shiga toxin inh -3.
For COC(=O)c1c(N)n(CCCN2CCOCC2)c2nc3ccccc3nc12 the results were Pf growth 48h inconclusive, Cycloheximide cs -5, Pf growth 96h 9.3µM* and Shiga toxin inh -7.
`COc1ccc(N2CCN(c3nc4ccc(C)cn4c(=O)c3C=O)CC2)cc1` gave Pf growth 48h inconclusive, Cycloheximide cs 3, Pf growth 96h 0% and Shiga toxin inh 33.
CNC(=O)[C@@H]1CCC(=O)N1 was read as Pf growth 48h 28% and Pf growth 96h 61%.
CCOc1cc(/C=N/NC(=O)c2ccc(O)cc2)ccc1Oc1nc(Cl)ncc1F was read as Pf growth 48h inconclusive, Cycloheximide cs 9, Pf growth 96h 26% and Shiga toxin inh 5.
